What was measured:
Conditions in all cases: Compound Concentration (nM):1000
[1] = tested on: RET(V804M)
[2] = tested on: RET
[3] = tested on: RIOK1
[4] = tested on: RIOK2
[5] = tested on: RIOK3
[6] = tested on: RIPK1
[7] = tested on: RIPK2
[8] = tested on: RIPK4
[9] = tested on: T1, RIPK5
T1 construct: gene DSTYK

[10] = tested on: ROCK1
[11] = tested on: ROCK2
[12] = tested on: ROS1
[13] = tested on: RPS6KA4(Kin.Dom.1-N-terminal)
[14] = tested on: RPS6KA4(Kin.Dom.2-C-terminal)
[15] = tested on: RPS6KA5(Kin.Dom.1-N-terminal)
[16] = tested on: RPS6KA5(Kin.Dom.2-C-terminal)
[17] = tested on: T2, RSK1(Kin.Dom.1-N-terminal)
T2 construct: gene RPS6KA1

[18] = tested on: T3, RSK1(Kin.Dom.2-C-terminal)
T3 construct: gene RPS6KA1

[19] = tested on: T4, RSK2(Kin.Dom.1-N-terminal)
T4 construct: gene RPS6KA3

[20] = tested on: T5, RSK2(Kin.Dom.2-C-terminal)
T5 construct: gene RPS6KA3
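Note: KINOMEscan scanMAX binding as percent activity remaining versus control; lower means stronger binding.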

Structure (SMILES)	Percent Control [1]	Percent Control [2]	Percent Control [3]	Percent Control [4]	Percent Control [5]	Percent Control [6]	Percent Control [7]	Percent Control [8]	Percent Control [9]	Percent Control [10]	Percent Control [11]	Percent Control [12]	Percent Control [13]	Percent Control [14]	Percent Control [15]	Percent Control [16]	Percent Control [17]	Percent Control [18]	Percent Control [19]	Percent Control [20]
CCc1ccc(Oc2nccc(-c3c(-c4ccc(F)cc4)ncn3C3CCNCC3)n2)cc1 [SB-242719]	100%	100%	57%	97%	72%	100%	59%	100%	82%	100%	90%	61%	100%	73%	98%	87%	99%	77%	97%	94%
COc1cc(C=NNc2ncnc3c2cnn3-c2ccccc2)ccc1O [GW513184X]	100%	44%	32%	45%	16%	96%	50%	9.1%	90%	97%	88%	99%	100%	82%	100%	85%	100%	100%	88%	71%
COc1cccc(-c2c[nH]c3c(N/N=C/c4ccncc4)ncnc23)c1 [GW814408X]	100%	85%	49%	76%	66%	100%	41%	13%	100%	79%	73%	100%	100%	62%	100%	100%	88%	77%	75%	100%
CCS(=O)(=O)c1ccc(OC)c(Nc2ncc(-c3cccc(OC)c3)o2)c1 [GW580509X]	75%	55%	100%	82%	98%	100%	88%	90%	91%	100%	88%	92%	100%	100%	100%	100%	100%	100%	100%	100%
Cl.O=C(Nc1ccc(Oc2ccc3[nH]c(NC(=O)c4ccco4)nc3c2)cc1)Nc1cc(C(F)(F)F)ccc1F [GW683134A]	0.4%	0%	64%	98%	40%	21%	48%	100%	100%	73%	57%	61%	100%	82%	95%	75%	100%	100%	100%	100%
COc1cccc(-n2ncc3c(N/N=C/c4ccncc4)ncnc32)c1 [GW784752X]	87%	97%	79%	75%	94%	89%	38%	3.9%	100%	74%	84%	100%	100%	70%	100%	100%	94%	100%	100%	86%
CCn1c(-c2nonc2N)nc2c(C#CC(C)(C)O)nc(OCCNC)cc21.Cl [GSK949675]	100%	96%	100%	91%	100%	100%	100%	100%	99%	57%	78%	100%	100%	5.9%	91%	34%	100%	100%	97%	72%
Cl.O=C(O[C@H]1CN[C@H](C#Cc2cc3ncnc(Nc4ccc5c(cnn5Cc5ccccc5)c4)c3s2)C1)N1CCOCC1 [GSK200398A]	100%	100%	100%	100%	100%	100%	16%	84%	100%	96%	84%	73%	97%	88%	100%	100%	96%	97%	95%	93%
COC(=O)Nc1nc2ccc(Oc3ccc(NC(=O)Nc4cc(C(F)(F)F)ccc4F)cc3)cc2s1.Cl [GW693917A]	0.5%	0.1%	62%	100%	54%	45%	25%	76%	100%	79%	86%	95%	100%	80%	100%	100%	99%	94%	98%	86%
NS(=O)(=O)c1ccc(N/N=C2\C(=O)Nc3ccc(-c4cnco4)cc32)cc1 [GW276655]	92%	82%	27%	69%	51%	76%	84%	87%	68%	8.8%	2.5%	96%	65%	94%	97%	39%	100%	100%	79%	79%

From paper PMC7826789 (International Journal of Molecular Sciences, 2021)
